Assay outcomes: PubChem BioAssay, The Scripps Research Institute Molecular Screening Center
PLC-beta3 inh – inhibitors of human phospholipase C beta3; Q01970; Purified PLC-beta3, fluorogenic substrate, fluorescence; inhibition, % at 12.2 µM; 370,000 compounds, 0.18% hits; AID 720704; in the data active means inhibition above about 11%;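 further: 0% = median of compound wells on plate and 100% = full blocker control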
ADAM10 inh – inhibitors of human ADAM10; recombinant ADAM10, EDANS/DABCYL FRET peptide cleavage, 3 h; inhibition, % at 7 µM; 370,000 compounds, 0.62% hits;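 active means inhibition above a per-campaign cutoff equal to the mean of compounds falling between control-based bounds plus 3 SD, cut at about 20% in these data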;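 further: 0% = DMSO wells while the 100% control is not disclosed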
proKLK7 act – proKLK7 (human) activation, primary screen. AID 652039. purified proKLK7, EDANS-DABCYL substrate fluorescence; 100% is mature enzyme control, 0% vehicle. P49862. 370,000 compounds, 0.9% hits. activation, % at 7 µM;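 active means activation above the mean of all tested compounds plus 3 SD, computed per campaign excluding outliers beyond control limits, cut at about 13% in these data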
ADAM17 inh – inhibits human ADAM17; recombinant ADAM17, EDANS/DABCYL FRET peptide cleavage; inhibition, % at 6.95 µM; 370,000 compounds, 0.83% hits; AID 720648;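 active means inhibition above the mean of compounds lying between control limits plus 3 SD, set per campaign, cut at about 8.5% in these data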;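 further: 0% = DMSO-only wells as the low control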
sPLA2-III inh – Inhibits HGIII-sPLA2 liposome hydrolysis, primary screen | Q9NZ20 | AID 743126 | inhibition, % at 12.2 µM | QFRET BODIPY PC-A2 liposome hydrolysis, fluorescence | 370,000 compounds, 0.56% hits;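 active means inhibition above mean plus 3 SD of compounds lying within the high and low control bounds, cut at about 19% in these data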;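 further: 0% = median of test compound wells and 100% = no enzyme DMSO wells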
PLC-gamma1 inh – blocks human PLC-gamma1 enzyme activity. P19174. purified PLC-gamma1, fluorogenic substrate, fluorescence. inhibition, % at 12.2 µM. 370,000 compounds, 0.84% hits; in the data active means inhibition above about 9.5%
Target sequence (P19174 whole entry, looked up): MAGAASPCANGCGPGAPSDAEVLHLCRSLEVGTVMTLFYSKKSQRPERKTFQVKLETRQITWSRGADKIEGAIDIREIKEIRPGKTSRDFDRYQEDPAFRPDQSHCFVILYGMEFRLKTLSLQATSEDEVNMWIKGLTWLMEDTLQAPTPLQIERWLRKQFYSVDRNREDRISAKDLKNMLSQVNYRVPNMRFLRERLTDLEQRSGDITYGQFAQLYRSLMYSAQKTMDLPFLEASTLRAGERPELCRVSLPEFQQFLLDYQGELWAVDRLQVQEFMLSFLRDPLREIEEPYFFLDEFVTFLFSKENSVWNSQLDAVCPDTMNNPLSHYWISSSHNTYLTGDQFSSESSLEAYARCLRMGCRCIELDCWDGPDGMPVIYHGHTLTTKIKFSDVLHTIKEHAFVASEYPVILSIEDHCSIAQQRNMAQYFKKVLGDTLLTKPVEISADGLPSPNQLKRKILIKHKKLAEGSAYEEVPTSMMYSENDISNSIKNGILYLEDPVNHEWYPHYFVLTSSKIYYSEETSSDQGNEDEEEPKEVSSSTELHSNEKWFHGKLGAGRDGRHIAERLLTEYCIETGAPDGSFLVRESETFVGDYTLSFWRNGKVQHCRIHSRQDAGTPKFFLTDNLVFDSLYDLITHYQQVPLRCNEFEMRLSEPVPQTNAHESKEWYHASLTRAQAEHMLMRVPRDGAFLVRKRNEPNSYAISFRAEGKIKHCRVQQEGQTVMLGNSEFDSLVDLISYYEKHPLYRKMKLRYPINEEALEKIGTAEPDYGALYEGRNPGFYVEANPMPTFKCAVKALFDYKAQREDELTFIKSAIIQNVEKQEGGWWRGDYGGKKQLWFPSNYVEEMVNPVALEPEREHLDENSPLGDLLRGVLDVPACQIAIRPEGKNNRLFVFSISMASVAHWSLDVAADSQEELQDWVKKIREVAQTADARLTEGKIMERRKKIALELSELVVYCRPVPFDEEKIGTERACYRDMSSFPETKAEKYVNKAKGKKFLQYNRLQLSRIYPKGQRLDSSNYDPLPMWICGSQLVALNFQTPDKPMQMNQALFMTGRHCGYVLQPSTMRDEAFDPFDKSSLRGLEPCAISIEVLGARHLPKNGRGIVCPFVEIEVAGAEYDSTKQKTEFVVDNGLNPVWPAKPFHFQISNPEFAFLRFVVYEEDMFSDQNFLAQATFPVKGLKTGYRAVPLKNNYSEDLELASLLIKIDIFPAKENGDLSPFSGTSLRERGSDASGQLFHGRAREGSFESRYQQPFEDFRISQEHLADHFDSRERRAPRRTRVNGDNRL
The depositor's hits bear a star; i = inactive; . = no result shown. An excerpt weighted towards active compounds, which were near 3.4% of everything screened.

SMILES	PLC-beta3 inh	ADAM10 inh	proKLK7 act	ADAM17 inh	sPLA2-III inh	PLC-gamma1 inh
COc1ccc(N2CCN(C(c3cccs3)C(C)NC(=O)c3ccco3)CC2)cc1 (stereo not given)	4	-4	0	-3	9	-1
COc1ccccc1NC(=O)c1ccc(C)c(S(=O)(=O)N2CCCCC2)c1	-1	14	0	7	-16	13*
CN(CC(=O)Nc1ccc(Cl)cc1)C(=O)Cn1[nH]c(=O)c2ccccc2c1=O	-6	6	1	-1	0	9.8*
COC(=O)C[C@@H]1CC[C@H]2[C@@H](COc3ccc(NC(=O)Nc4ccc(C)cc4)cc3C(=O)N2C)O1	5	3	0	-1	-2	6
C#CCNC(=O)C[C@H]1C[C@@]2(C(=O)OC)C(=C[C@H](C(C)(C)C)O[C@@H]2C)N(CCCCCCCC)C1=O	3	6	0	3	6	2
O=C(O)c1cc(O)c2c(c1)[C@@H]([C@H]1c3cc(C(=O)O)cc(O)c3C(=O)c3c(O[C@@H]4O[C@H](CO)[C@@H](O)[C@H](O)[C@H]4O)cccc31)c1cccc(OC3O[C@H](CO)[C@@H](O)[C@H](O)[C@H]3O)c1C2=O (stereo not given in full)	12*	-209	0	3	17	7
CN(C)c1ccc(C=c2c3ccccc3n3c2cc(-c2ccc(Cl)cc2)[n+]3C)cc1	-100	-31	0	-10	48*	-73
OC(c1ccccc1)C(O)c1ccccc1 (stereo not given)	11*	4	-1	-3	4	6
Cc1ccc(-n2nc3ccc(N)cc3n2)cc1	i	-423	35*	-124	2	i
CN1CCN(c2ncnc3c2[nH]c2ccc(F)cc23)CC1	-155	-329	20*	-103	8	-114
CCOC(=O)[C@@]12CCCC3=C1N(CCC3)C(=O)[C@H]2CC(=O)NCCCOC	-2	-7	1	-5	7	1
Cc1ccc(S(=O)(=O)N2[C@@H](c3ccc(C(C)(C)C)cc3)C(C(=O)O)=CC[C@H]2c2ccc(C(C)C)cc2)cc1	-3	22*	0	4	-33	-4
COc1ccc(S[C@]2(C(=O)N3CCCC3)CC(=O)N(c3ccccc3OC)[C@@H]2c2ccc(OC)cc2)cc1	2	9	0	7	-10	4
CN(C)CCP(=O)(c1ccccc1)c1ccccc1	0	-5	0	-2	-3	-2
OCCN1CCN(CCCN2c3ccccc3CCc3ccccc32)CC1	6	-6	0	9	0	13*
COC(=O)[C@]1(C#N)CC(=O)N(c2ccccc2)[C@@H]1c1ccccc1	-1	2	0	1	-1	-1
CCOC(=O)c1cccc(-c2cc(C(=O)OC)c3n(c2=O)CCC3)c1	-12	-45	1	-15	-3	-10
CC(C)C(=O)N1CC[C@H]2[C@H](CCCN2Cc2cc(F)cc(F)c2)C1	3	-3	0	-1	1	-3
CCc1nnc(N/N=C/c2c(C)[nH]c3ccccc23)n1N	10	3	1	2	6	10*
C[C@@H](Oc1ccccc1)c1nnn(Cc2ccccc2)c1-c1c([C@@H](C)Oc2ccccc2)nnn1Cc1ccccc1	3	10	0	8	-7	16*
C/C(=N/NC(=O)c1cc2ccccc2cc1O)C1C(=O)c2ccccc2C1=O	-4	13	1	5	29*	6
Cn1nc([N+](=O)[O-])nc1S(C)(=O)=O	3	8	-1	-1	4	47*
CC(=O)C1CCC2C3CC=C4CC(SC(=N)N)CCC4(C)C3CCC12C (stereo not given)	-1	-16	0	0	37*	5
C=CCNC(=O)CSc1nc2c(c(=O)[nH]1)CCCC2	-1	-6	0	3	4	-2
O=C(Nc1nnc(Cc2ccccc2)s1)Nc1ccccc1F	0	8	0	2	-4	12*
SMILES	PLC-beta3 inh	ADAM10 inh	proKLK7 act	ADAM17 inh	sPLA2-III inh	PLC-gamma1 inh
Cn1c2ccccc2c2cc([N+](=O)[O-])ccc21	-14	5	-2	1	0	-6
O=C(C1CCN(S(=O)(=O)c2ccc3[nH]c(=O)oc3c2)CC1)N1CCCC1	2	-1	0	1	1	-8
COc1ccc(C(c2c(O)ccc3ccccc23)N2CCOCC2)c(OC)c1 (stereo not given)	-7	8	-1	1	20*	-4
CC1CCN(C(C(=O)NC2CCCCC2)c2cc3c(cc2[N+](=O)[O-])OCO3)CC1 (stereo not given)	-4	-28	0	-6	12	-2
COc1ccccc1NC(=S)NCCC(c1ccccc1)c1ccccc1	2	7	0	4	-8	3
Clc1ccc(CN2CCC(Cc3ccccc3)CC2)cc1	6	8	0	0	-5	11*
C=CC[C@@H](CC(=O)N(CCO)Cc1ccccc1)C(=O)N[C@@H](COC(=O)[C@@H](CC=C)Cc1ccc(F)cc1)Cc1ccccc1	8	23*	0	13*	-26	2
COC(=O)[C@@]12CCCCC3=C1N(CCC3)C(=O)[C@H]2CC(=O)NCCCCc1ccccc1	0	0	0	-1	-8	-2
Nc1cc2ccncc2c2ccccc12	i	i	103*	-474	-9	i
Nc1[nH]c(C(=O)c2ccccc2)c(-c2ccc(Cl)cc2)c1C(=O)c1c[nH]c2ccccc12	-13	-12	0	-4	-4	-10
O=C(CN1C(=O)/C(=C\c2ccco2)SC1=S)Nc1ccc(O)cc1C(=O)O	-26	-1	1	-5	-24	33*
COc1cc(/C=N/NC(=O)C(Cc2c[nH]c3ccccc23)NC(=O)OCc2ccccc2)cc([N+](=O)[O-])c1O (stereo not given)	9	41*	0	9.1*	-38	11*
CC1(C)Cc2cccc(C(=O)NCc3ccco3)c2O1	-9	-10	0	-3	-1	2
O=C(CCl)Nc1cccc(S(=O)(=O)N2CCCCCC2)c1	5	9	1	1	4	2
CN(C)c1ccc(N=Nc2nc3ccccc3n2C)cc1	6	12	0	2	32*	7
O=[N+]([O-])c1cccc(OC[C@@H](O)CN2CCC(C(O)(c3ccccc3)c3ccccc3)CC2)c1	1	4	0	3	-10	2
Cc1cccc(N(C(=O)CCC(=O)Nc2cc(C)on2)C(C(=O)NC2CCCC2)c2ccncc2)c1 (stereo not given)	1	-6	0	1	8	-1
Cc1cc(C)cc(N(CC(=O)NC2CCC(C)CC2)S(=O)(=O)c2ccc(C(C)(C)C)cc2)c1 (stereo not given)	0	-7	0	-1	2	1
O=C(Nc1ccc(Nc2cccnc2)cc1)c1c[nH]c2ccccc12	-158	-29	0	-11	25*	-125
O=C(CCN1C(=O)/C(=C/c2ccco2)SC1=S)Nc1ccc(C(=O)O)c(O)c1	-17	-4	1	-2	-23	29*
O=C(C(=O)N1CCC(CNS(=O)(=O)c2ccccc2)CC1)c1cc2ccccc2o1	3	-4	-1	-2	2	0
